Laboratory results published in PubChem BioAssay AID1508600 (Functional Genomics Laboratory (NCATS/FGL), 2020).
About 3,700 (7%) of roughly 53,000 sequences were called active.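 Rule for the calls: active = gene knockdowns whose robust z-score for IL-1 alpha signal is at least 2 or at most -2, so actives lie on both sides; inactive = the rest.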 The sample as a whole holds a higher share of actives than the screen did.

Assay: Components of the Cytosolic LPS Sensing Pathway: Gene Identification via Genome-wide siRNA Screen;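 note: robust z of the log signal after scaling to non-targeting control siRNA wells of the plate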
Conditions: RAW264.7 macrophages, IL-1a HTRF, actives lie on both sides, screened at 100 nM (by protocol), cells primed 5 h with Pam3CSK4 first
Procedure, shortened: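 IL-1a HTRF of supernatants after 24 hour LipidA transfection of Pam3CSK4-primed (5 hours) RAW264.7 cells, 48h post-siRNA transfection (100 nM). Scores: percent of plate negative-control median, then log-based robust z-score.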

Row | Sequence | z-score
1 | GGAUCACCUAACGUAAUGGTT against Phlda1 | -1.31 (inactive)
2 | CCAUAUUUGAAGAAGUCCATT against Espl1 | -0.325 (inactive)
3 | GGCUUUCCUCCAGAUAAACTT against Il6st | -0.856 (inactive)
4 | CCUUCAAGAUAAAUUGACATT against Tango6 | 0.755 (inactive)
5 | GGAUAACCUUGAGUAGGUGTT against Olfr906 | 0.484 (inactive)
6 | CCUUUGUGUCCUAACGGUGTT against Tubb2b | -0.158 (inactive)
7 | CGUUGCUGUUGUGGUCUUGTT against Olfr1232 | -2.71 (active)
8 | GCUCACUCUUUCCAACUAUTT against Ubox5 | 0.465 (inactive)
9 | GGUGAUAACUCCGGGCCAATT against Fam3b | 2.32 (active)
10 | GCUUCAGUAUUUAUUUGCUTT against Usp28 | 2.27 (active)
11 | GCCUGAUAGUGCAGAAACATT against Rabl2 | -0.233 (inactive)
12 | GCCAUGUGCACUGAAUAUATT against Gfral | -1.87 (inactive)
13 | CGUGUCUGAAGGACUACAATT against 1700052K11Rik | 0.0454 (inactive)
14 | GGAUGACCAUGAAAGCUGUTT against Vps13b | 1.87 (inactive)
15 | GGUGUACCCUGAAUUUGAATT against Wdr62 | -1.67 (inactive)
16 | GGUGCUCCACAACACCUAUTT against 2510039O18Rik | 2.05 (active)
17 | GGAUCCUGGUCCAAACUUUTT against Atraid | -1.52 (inactive)
18 | GGGAGCUGUUAACCUCAUCTT against Mthfr | 3.34 (active)
19 | GGCAAUCUACUCAUUGUUGTT against Olfr1239 | -0.719 (inactive)
20 | GCAGUGAUCCAUGAGCCUATT against Eif5a | 4.64 (active)
21 | UGAAUAAGGUGUGGUGCUCTT against Vmn1r148 | 0.607 (inactive)
22 | GGAGUUUGUAACCCUCCUGTT against Cabp7 | 1.07 (inactive)

Row | Sequence | z-score
23 | CGGACUCUGUGUUCUUAGATT against Alg3 | 2.68 (active)
24 | GGUUGAUUCCAACGACAUCTT against Tinagl1 | -0.173 (inactive)
25 | CCUAAGCCCUCUAAGGCAATT against Pik3r2 | -0.753 (inactive)
26 | CGACAUUUUACUAAGAGAUTT against Idnk | -0.895 (inactive)
27 | CGUUACGUAAAUCUUGUGATT against Sstr2 | 0.227 (inactive)
28 | GGCAAUGUGCCCAAUAUCATT against Rfc2 | -1.61 (inactive)
29 | GGUUCUUAUCUCUAUUCAGTT against Olfr1270 | 0.432 (inactive)
30 | GCCUUCUGAGAUAGUAGAUTT against Zcchc17 | 0.756 (inactive)
31 | GGUGCUGCUUUAUUCCUGGTT against Dhcr7 | -0.632 (inactive)
32 | GCCGUGCAAAGUUUAUUCATT against Nme8 | 1.06 (inactive)
33 | CCCACUAAGGAGAUCAGUUTT against Lasp1 | 1.32 (inactive)
34 | CGUGAUUUCAUGCUGUGGCTT against Tal2 | -2.19 (active)
35 | CCCACCAGAUUUCUACACCTT against Vsig2 | -2 (inactive)
36 | GGACUUUCGUCGUACUCGUTT against Terf1 | -1.73 (inactive)
37 | CCUGGAAUCUGUCCCUCAUTT against Olfr262 | -0.161 (inactive)
38 | GGCCAGAAUAUCAUCGUCATT against Rbks | -0.163 (inactive)
39 | GGAGAAAAAUCCUACCGACTT against Zmym5 | 0.56 (inactive)
40 | GGAGAGCUGCAUGAUUUCATT against Efcab2 | 3.67 (active)
41 | AUGGAAAAAGUGCACAAUCTT against Olfr1061 | 2.34 (active)
42 | GGUUCUGGUUGAUAGAGAUTT against 4931428L18Rik | 0.373 (inactive)
43 | CCUAGACAUCAGUAAUGCGTT against Zbtb17 | -0.43 (inactive)
44 | GGUAUUCCUCUAGAUCAGATT against Dysf | 0.627 (inactive)

Row | Sequence | z-score
45 | GCUCCUUGCUUGAUUCUACTT against BC107364 | 0.649 (inactive)
46 | GGAAUGAGGGUAAUGAAUATT against Plin3 | -1.74 (inactive)
47 | CCCGCUAUUACGUUUUUCUTT against Mtarc2 | -0.498 (inactive)
48 | CGGCUUGCUACUUUGGAACTT against Gda | 2.55 (active)
49 | GCAGUGGUAGAACAUCCAATT against Bhmt2 | 0.585 (inactive)
50 | GCAGUUGUCACUGGCAAGUTT against Aqp2 | 2.21 (active)
51 | GGGAGUUUGAUUCUGACUCTT against Ank3 | -0.264 (inactive)
52 | GCACUCUGUUCAGCUAAAATT against Tafa3 | 2.16 (active)
53 | CCAAAAAAGUUAGUUGUGGTT against Phf6 | 1.23 (inactive)
54 | GGAGAAAUGGGUAAAAACUTT against Paral1 | 0.296 (inactive)
55 | CGAACGUGAUGAGUUAUGGTT against Vmn1r83 | -2.67 (active)
56 | CGAAUGUGGCUAUGACCUGTT against Kif6 | 0.555 (inactive)
57 | GCUCUCCAUUACGUGCUUGTT against Rrp9 | 1.39 (inactive)
58 | GCUAUCAAAGCUAAUACAUTT against Mrps9 | 3.41 (active)
59 | GGUACUAAAGAAAUAUCCCTT against Sirt7 | 0.736 (inactive)
60 | GGAGAAUUACGGUGCCAACTT against Ncoa3 | -0.354 (inactive)
61 | GGCCUCUUACAAAGUGAGATT against Supt7l | -0.265 (inactive)
62 | GGGUUUAUUUGGUCAAGAUTT against Mpc2 | -0.349 (inactive)
63 | CCAAGUAAGGACUAUAGAGTT against Gpatch2 | -1.02 (inactive)
64 | GGAUUUAGCCAUGGAUUUCTT against Zfp473 | -1.17 (inactive)
65 | CGAUAAUGAAAGUGACCAUTT against Uri1 | -0.0814 (inactive)
66 | GGGUCAAAGAGAAAAAAGUTT against Hoxa13 | -1.2 (inactive)

Row | Sequence | z-score
67 | GGACCUGAAGGCUGAAAUUTT against Ing4 | 3.08 (active)
68 | GGGUUUUGAAACAUGCAGGTT against Cd44 | -1.54 (inactive)
69 | CGAUUACUUGGAAAACCAATT against Ifne | -1.21 (inactive)
70 | GCUUAGAAAUCUUAUCCCATT against Hnrnpc | -1.19 (inactive)
71 | CAAAAAUAUCUACAGAGUCTT against Olfr494 | 0.207 (inactive)
72 | GGGAAUCUGAUGAAGAUGGTT against Grin3b | -1.56 (inactive)
73 | GGAGAUUGGACCACUAUGATT against Sec24d | -1.31 (inactive)
74 | GGUUGAUCGUGUCAUGUAGTT against Poc1b | 0.0595 (inactive)
75 | GGCCAAAUGGAAUAAGAAGTT against Wdr59 | 0.774 (inactive)
76 | GCCAAUAGCUCCAGCUUGATT against Olfr668 | 0.534 (inactive)
77 | AGUGCUCAUUAACUGUCGCTT against Snrpd2 | -2.75 (active)
78 | GGUGAAAGACACUUGAAUUTT against Cdk2 | 0.625 (inactive)
79 | GGCAUUGAAUUAAAGAUACTT against Myct1 | -1.06 (inactive)
80 | GACCUUCGUUAGCAUUACGTT against Pfn1 | 0.65 (inactive)
81 | GGGAUAUCAAAGCAAAAAUTT against Rab8a | -0.578 (inactive)
82 | GGAUAAGGUAAUCUCGGUATT against Olfr710 | -0.472 (inactive)
83 | CACUGAACAGAUCAGAGCATT against Fam189b | -2.44 (active)
84 | GGGUUUCAAUGGCACAAUUTT against Kif3b | 2.12 (active)
85 | GGAGUCACCAGACUUGUGUTT against Svs3b | 0.637 (inactive)
86 | GCAGGUUAAGUAGCUGACATT against Dync1li2 | -2.37 (active)
87 | GCAGGAACGUGAGGACCAUTT against Snip1 | 0.842 (inactive)
88 | GGAAACUGAAAAACAGAGUTT against Xbp1 | -0.957 (inactive)

Row | Sequence | z-score
89 | GGUGAUGCAAGAAGAAAUUTT against Aldh3a2 | 0.169 (inactive)
90 | GGCACUUCACAGACUUAGUTT against Selp | -0.682 (inactive)
91 | GCUAUCGUGAUAAUCUGGATT against Gxylt2 | -0.113 (inactive)
92 | GCCUGGCUAGAAAUGUGGUTT against Fpr3 | 3.19 (active)
93 | GGAUCUAAAGCUUGAACCUTT against Pheta1 | 1.24 (inactive)
94 | GGAAACCGUUCUCAUUAAATT against Mrpl30 | 0.599 (inactive)
95 | CCAGUGAUCAGUUUUAACGTT against Adamts20 | 0.184 (inactive)
96 | GCAAAGAGGCCUAAUUGAATT against B2m | 1.16 (inactive)
97 | GCUUGGUCAUUUUAAUAGGTT against Zscan29 | -0.527 (inactive)
98 | GGUCCAGUUGGAGAUGACATT against Ube2d3 | -1.04 (inactive)
99 | GCUUUCUUUUGCACUUGAATT against Ctc1 | -1.1 (inactive)
100 | GGAGGACUAGUUGUGACUUTT against Aldh1a1 | -0.384 (inactive)
101 | GGAUAAAAGCAUUUGAGUCTT against Acp1 | 0.694 (inactive)
102 | GGUCGGUGUUUUAUCUGCUTT against Slc17a9 | -3.2 (active)
103 | GGGCUAAGGACAGAAUUACTT against Tusc2 | -0.0196 (inactive)
104 | GGAUUCUGCUAGCAGUUCATT against Csn1s2a | -0.477 (inactive)
105 | GGUGUGAGUGUCGGAAUCUTT against Islr2 | 0.138 (inactive)
106 | GCCACUGUCACUUUUGUACTT against Arl11 | -1.08 (inactive)
107 | GGUUACUCCUUUUUAUGUATT against Bex1 | -1.1 (inactive)
108 | GCCAGUUGGUUACUAUGGATT against Tax1bp3 | -0.412 (inactive)
